Measurements from PMC4336329 (PLoS ONE, 2015).
Screen size: about 310,000 compounds; about 2,200 (0.71%) showed an effect of 50% or more. Effects have a minus sign here. Many of the other results were omitted from the sample, so strong results are more common in it than they were.

Each molecule was assayed against human ether-à-go-go-related gene (hERG) potassium channel (human, UniProt Q12809) (assay: primary screen, population patch clamp on CHO cells stably expressing hERG; higher = less effect of the substance).
human ether-à-go-go-related gene (hERG) potassium channel, sequence (Q12809 whole entry, looked up): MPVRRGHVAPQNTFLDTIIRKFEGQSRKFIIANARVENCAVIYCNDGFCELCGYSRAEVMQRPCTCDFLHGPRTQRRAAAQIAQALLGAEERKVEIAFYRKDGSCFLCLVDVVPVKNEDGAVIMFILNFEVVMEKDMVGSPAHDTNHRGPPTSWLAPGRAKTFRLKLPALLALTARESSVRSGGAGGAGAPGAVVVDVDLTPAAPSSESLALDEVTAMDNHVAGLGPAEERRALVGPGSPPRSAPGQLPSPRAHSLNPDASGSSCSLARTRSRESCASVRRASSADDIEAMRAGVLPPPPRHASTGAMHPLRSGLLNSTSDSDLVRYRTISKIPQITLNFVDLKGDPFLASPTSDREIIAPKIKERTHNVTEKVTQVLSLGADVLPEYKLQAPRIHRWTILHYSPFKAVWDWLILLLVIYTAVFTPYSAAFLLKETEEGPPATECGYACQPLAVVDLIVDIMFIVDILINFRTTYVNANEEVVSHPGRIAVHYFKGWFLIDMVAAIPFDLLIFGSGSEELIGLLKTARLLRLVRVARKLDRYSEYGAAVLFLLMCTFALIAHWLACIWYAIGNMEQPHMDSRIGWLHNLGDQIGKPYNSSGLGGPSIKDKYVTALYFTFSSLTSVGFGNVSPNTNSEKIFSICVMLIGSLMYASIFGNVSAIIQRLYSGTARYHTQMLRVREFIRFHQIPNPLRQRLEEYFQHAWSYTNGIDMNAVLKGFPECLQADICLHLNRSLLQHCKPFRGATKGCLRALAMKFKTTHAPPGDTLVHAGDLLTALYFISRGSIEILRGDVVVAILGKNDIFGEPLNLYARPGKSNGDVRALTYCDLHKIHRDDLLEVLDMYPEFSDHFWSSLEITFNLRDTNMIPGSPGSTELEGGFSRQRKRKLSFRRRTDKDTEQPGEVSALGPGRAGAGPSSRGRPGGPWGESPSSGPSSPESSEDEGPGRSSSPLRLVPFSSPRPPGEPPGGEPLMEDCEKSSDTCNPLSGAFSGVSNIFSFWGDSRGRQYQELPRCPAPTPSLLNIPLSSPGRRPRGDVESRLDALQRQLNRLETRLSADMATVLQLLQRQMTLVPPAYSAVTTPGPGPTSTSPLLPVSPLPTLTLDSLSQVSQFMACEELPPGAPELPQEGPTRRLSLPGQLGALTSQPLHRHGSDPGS

| Compound | hERG current change (%, negative = inhibition) at 1uM [%] |
| --- | --- |
| Cc1ccc(-c2oc3ncnc(N)c3c2-c2ccc(C)cc2)cc1 | -3.25 |
| C=CCOc1ccccc1/C=N/NC(=O)Cc1ccccc1 | 14.3 |
| CSc1ccc(NC(=O)NCCCN2CCN(c3ccccc3F)CC2)cc1 | -12.8 |
| Cc1ccc(CCNC(=O)C2CCN(S(=O)(=O)N3CCC4(CC3)OCCO4)CC2)cc1 | 9.02 |
| COc1ccc(NC(=O)CNC(c2ccccc2)c2ccccc2)cc1.O=C(O)C(=O)O | 14.5 |
| CO/N=C/c1ccc(N2CCN(C(=O)c3cccc(C(F)(F)F)c3)CC2)c([N+](=O)[O-])c1 | -2.38 |
| N#Cc1ccc(CN2CCN(C(=O)CCNS(=O)(=O)c3ccc(F)c(Cl)c3)CC2)cc1 | -29.3 |
| CCC1C(=O)CC(c2ccccc2)NC1c1ccccc1 (centres unmarked) | 5.67 |
| COc1ccc(NC(=O)NCCCN2CCN(c3ccccc3F)CC2)cc1 | -5 |
| O=C(NCCCN1CCCC1=O)c1cccc(NS(=O)(=O)c2ccccc2)c1 | 13.4 |
| CCOc1ccc(CN2CCN(Cc3cccn3-c3nccs3)CC2CCO)cc1 (centres unmarked) | -84 |
| O=S(=O)(c1ccccc1)N(CC(O)COc1ccccc1)c1ccccc1 (centres unmarked) | 7.47 |
| Cn1c(SCCCC(=O)c2ccc(Br)cc2)nnc1-c1ccncc1 | -51.1 |
| O=C(CC(C(=O)O)c1c[nH]c2ccccc12)c1ccccc1 (centres unmarked) | 9.56 |
| N=c1c(S(=O)(=O)c2ccccc2)cc2c(=O)n3ccccc3nc2n1C1CCCC1 | 8.93 |
| O=C(CSc1nc2ccccc2c(=O)n1Cc1ccco1)N1CCCC1 | -81.3 |
| CC(C)C(=O)Nc1ccc2c(c1)oc1ccccc12 | 11.8 |
| Cc1nc(-c2nnc(SCC(=O)Nc3cc(Cl)cc(Cl)c3)n2C)cs1 | 10.6 |
| Cc1ccc(NC(=O)CN2C(=O)CCSc3ccc(S(=O)(=O)N4CCCC4)cc32)cc1 | 19 |
| CCOc1ccc(CNC(=O)C2CCCN(c3nnc(C)c4c(C)n(-c5ccccc5)nc34)C2)cc1 (centres unmarked) | 8.87 |
| Cc1onc(-c2ccccc2)c1-c1ccnn1C(=O)NC(C)C | 6.54 |
| COc1ccccc1OCC(=O)NCCS(=O)(=O)N1CCN(c2ccc(F)cc2)CC1 | -3.49 |

| Compound | hERG current change (%, negative = inhibition) at 1uM [%] |
| --- | --- |
| CCN(CC)CCOC(=O)c1ccc(NC(=O)/C=C/c2cccs2)cc1.Cl | -53.5 |
| Cc1cc2nc(C3CCN(CC4COc5ccccc5O4)CC3)[nH]c2cc1C (centres unmarked) | -65.6 |
| O=C1CC2(CCN(C(=O)c3ccccc3Cl)CC2)Oc2ccccc21 | -27.6 |
| CCOc1ccccc1Nc1nc(N)nc(CSc2nncn2C)n1 | 9.75 |
| CSc1ccc(CN2CCC(CO)(CCOc3ccccc3)CC2)cc1 | -81.2 |
| CCCc1[nH]n(-c2ccc([N+](=O)[O-])cc2)c(=O)c1C=NCCc1ccc(OC)c(OC)c1 | 4.23 |
| CCN1C(=O)[C@H]2[C@@H](c3ccc(-c4ccc(OC)cc4)cc3)N3CCC[C@@]3(C(=O)OC)[C@H]2C1=O.O=C(O)C(F)(F)F | 11.6 |
| COc1cccc(Cn2c(-c3cccs3)noc2=O)c1 | -8.06 |
| CC1CCN(CCOc2ccc(C(=O)c3ccccc3)cc2)CC1.O=C(O)C(=O)O | 3.49 |
| Cc1ccc(N2CC(C(=O)N3CCN(C(=O)c4ccco4)CC3)CC2=O)cc1 (centres unmarked) | -45.8 |
| N#Cc1ccccc1S(=O)(=O)N1CCC(C(=O)NCc2ccccc2CN2CCCC2)CC1 | -45.7 |
| CN(C)c1ccc(/C=C/C(=O)c2ccccc2)cc1[N+](=O)[O-] | -0.74 |
| COCCn1c(C)cc(C(=O)CSc2nc(C)c(C)c(C)n2)c1C | 9.29 |
| CCN1/C(=C/C=C/c2sc3ccccc3[n+]2CC)Sc2ccccc21.[I-] | -36.8 |
| CCOP(=O)(OCC)/C(C#N)=C/c1ccc([N+](=O)[O-])cc1 | -4.07 |
| CC(=O)Nc1ccc(NC2CCCCC2NS(=O)(=O)c2ccc(Cl)cc2)cc1 (centres unmarked) | 12 |
| COc1ccc(CCn2c(=N)c(S(=O)(=O)c3ccccc3)cc3c(=O)n4ccccc4nc32)cc1 | 10.8 |
| CCOC(=O)C1(CCc2ccccc2)CCN(Cc2ccc3c(c2)OCCO3)CC1 | -91.4 |
| Cc1cc(C)n(-c2nc(C)nc(NCc3ccccc3)n2)n1 | -61.6 |
| CCn1c(CNC(=O)c2ccc(OC)c(OC)c2)nnc1SCC(=O)Nc1ccc(OC)cc1 | 6.99 |
| CN(C(=O)CSc1nc2cc(C(=O)O)ccc2c(=O)n1Cc1ccccc1)C1CCS(=O)(=O)C1 (centres unmarked) | 17.6 |
| COc1ccc(CN2CCN(c3ccccc3F)CC2)cc1O | -51.2 |

| Compound | hERG current change (%, negative = inhibition) at 1uM [%] |
| --- | --- |
| CCCCNc1nc2ccccc2n1CC(=O)N1CCc2ccccc2C1 | -6.59 |
| COc1cccc(OCC(=O)N2CCC3(CC2)CC(=O)c2ccccc2O3)c1 | -5.23 |
| CCOC(CNC(=O)Cn1nc(C)c2ccccc21)OCC | 8.42 |
| Cc1ccc(CN2CCN(CC(=O)N=Nc3c(O)[nH]c4ccccc34)CC2)cc1 | -75.3 |
| CCOC(=O)c1ccc2c(c1)n(CC)c(/C=C/N(C)c1ccccc1)[n+]2CC.[I-] | -66.2 |
| COC(=O)C1=C(N)Oc2cc(C)[nH]c(=O)c2C1c1ccccc1OC (centres unmarked) | 9.49 |
| CCCOc1ccc(C(O)(CCC)CCN2CCCCC2)cc1 (centres unmarked) | -25.4 |
| COc1ccc2nc(N=NC3=C(O)CC(C)(C)CC3=O)sc2c1 | 7.73 |
| CCOc1ccc(-n2c(SCC(N)=O)nnc2-c2cccnc2)cc1 | -3.26 |
| COc1ccc(CNC(=O)c2cc3c(=O)n4cccc(C)c4nc3n(CC3CCCO3)c2=N)cc1 (centres unmarked) | -83.8 |
| CCOC(=O)C1(C)/C(=N/Nc2ccccc2)C(=O)C(=O)N1c1ccccc1 (centres unmarked) | -3.13 |
| O=C(CNC(=O)c1nc[nH]c1C(=O)NCC(=O)OCc1ccccc1)OCc1ccccc1 | 10.3 |
| Cc1ccc(Cl)cc1S(=O)(=O)N1CCC(C(=O)NC2CCN(Cc3ccccc3)CC2)CC1 | -66.1 |
| CCOc1ccc(N=C2NC(=O)CS2)cc1 | 11.1 |
| COCC(C)n1c(C)cc(C(=O)CN2c3cccc4cccc(c34)S2(=O)=O)c1C (centres unmarked) | 7.82 |
| O=C(Nc1cc(C(=O)N2CCCC2)ccc1N1CCCC1)C1CC1 | -1.85 |
| COc1ccc(F)cc1CN1CCN(CC(=O)Nc2ccccc2C(=O)NC2CC2)CC1 | -88.8 |
| CCCN1CCC(=O)N([C@H](CSc2ccc(OC)cc2)CC(C)C)CC1 | -42.3 |
| Cn1c(CNC(=O)Nc2ccccc2Cl)nnc1SCc1ccccc1 | 2.3 |
| CCN(C(=O)c1cc2c(=O)n3ccccc3nc2n1CCCOC)C1CCCCC1 | 2.38 |
| COc1ccc(CN2CCNC(=O)C2CC(=O)N(C)Cc2nccs2)c(OC)c1 (centres unmarked) | 13.1 |
| O=C(O)c1ccccc1NS(=O)(=O)c1ccccc1C(F)(F)F | 5.14 |

| Compound | hERG current change (%, negative = inhibition) at 1uM [%] |
| --- | --- |
| CCCCC(=O)Nc1c(-c2ccc(OC)c(OC)c2)c(=O)c2ccccc2n1C | 10.7 |
| Cc1ccc([N+](=O)[O-])c(OCCN2CCC(Cc3ccccc3)CC2)c1.O=C(O)C(=O)O | -25.9 |
| CC(C)N1CCN(Cc2cccn2-c2ccccn2)CC1CCO (centres unmarked) | -16 |
| CCOc1ccc(S(=O)(=O)NCC2CCCO2)c2ccccc12 (centres unmarked) | 4.4 |
| CCCc1cc(C(=O)N2CCCC(N3CCN(c4ccccc4C)CC3)C2)n(C)n1 (centres unmarked) | 3.48 |
| CCCCNC(=O)c1cc2c(=O)n3cccc(C)c3nc2n(Cc2ccncc2)c1=N | -75.4 |
| CCOC(=O)c1ccc(NCc2cccnc2)cc1 | 8.24 |
| O=C1NC(=O)C(CCc2ccncc2)(Cc2ccc3c(c2)OCO3)C(=O)N1CCc1ccccc1 (centres unmarked) | -10.8 |
| Cc1c(C(=O)N2CCN(c3ccc([N+](=O)[O-])cc3)CC2)oc2ccccc12 | -12.9 |
| OCCC1CN(Cc2cccc3nccnc23)CCN1Cc1ccc(F)cc1 (centres unmarked) | -7.96 |
| CN(C)c1ccc(NC(=O)CN2CCC(C(=O)c3ccc(F)cc3)CC2)cc1 | -4.93 |
| CNc1nc(CC(C)=O)ns1 | 6.99 |
| Cc1cc(NC(=O)c2ccc(F)cc2)n(-c2ccccc2)n1 | -75.3 |
| O=C(NCCCO)c1ccc2[nH]c3ccccc3c2c1 | 13.4 |
| O=C(O)C1=C[C@@H](C2CC2)C[C@@H](OCCCCO)O1 | 10.7 |
| O=C(CCN1CCN(c2ccccc2F)CC1)Nc1ccc(F)cc1 | 14.4 |
| O=C(O)c1ccc(-n2nnnc2SCc2ccccc2)cc1 | 7.44 |
| CCC(=O)c1ccc(OCC(O)CN2CCOCC2)cc1 (centres unmarked) | 17.8 |
| Cc1ccsc1C(=O)C1CCCN(Cc2cccn2-c2ccc(Cl)cn2)C1 (centres unmarked) | -84.3 |
| CCOC(=O)CSC1=NC(=O)/C(=C/c2ccc(Br)cc2)S1 | 9.71 |
